Test results published in the supplement of paper PMC6555819.

Columns and labels:
Test in all cases: PBM binding z-score (relative to random genomic background probes); higher = stronger binding; sequences stand for … in GC…GCGATTGACAGCGTAGAATGAAGG
[1] = system: FXR:RXRa (NR concentration 270 nM, RXRa partner concentration 90 nM)
How it was run: (§1)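 Ligand-free nuclear receptor dimers were applied to custom Agilent 4×180K protein-binding microarrays whose double-stranded probes carried direct-repeat seeds, single-nucleotide variants, half-site ablations and random human genomic background sequences in 34-nt variable regions. Incubation lasted 1 h. Binding z-scores were computed against the random background probes from regression-normalized fluorescence.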

[2] = system: LXRa:RXRa (NR concentration 270 nM, RXRa partner concentration 90 nM)
How it was run: as §1

[3] = system: LXRa homodimer (NR concentration 270 nM)
How it was run: as §1

[4] = system: LXRb:RXRa (NR concentration 270 nM, RXRa partner concentration 90 nM)
How it was run: as §1

[5] = system: LXRb homodimer (NR concentration 270 nM)
How it was run: as §1

[6] = system: PPARa:RXRa (NR concentration 270 nM, RXRa partner concentration 90 nM)
How it was run: as §1

[7] = system: PPARg:RXRa (NR concentration 180 nM, RXRa partner concentration 90 nM)
How it was run: as §1

[8] = system: PPARg:RXRa 270nM:90nM, anti-RXR (NR concentration 270 nM, RXRa partner concentration 90 nM)
How it was run: as §1

[9] = system: PPARg:RXRa 30nM:10nM, anti-RXR (NR concentration 30 nM, RXRa partner concentration 10 nM)
How it was run: as §1

[10] = system: PPARg:RXRa 90nM:30nM, anti-RXR (NR concentration 90 nM, RXRa partner concentration 30 nM)
How it was run: as §1

[11] = system: PPARg:RXRa DBDmut IVT, anti-RXR (DBD mutation: RXRa K156A/R161A, NR concentration 270 nM, RXRa partner concentration 90 nM)
How it was run: as §1

[12] = system: PPARg:RXRa IVT, anti-PPARg (NR concentration 270 nM, RXRa partner concentration 90 nM)
How it was run: as §1

[13] = system: PPARg DBDmut:RXRa IVT, anti-PPARg (DBD mutation: PPARg1 K132A/R137A, NR concentration 270 nM, RXRa partner concentration 90 nM)
How it was run: as §1

[14] = system: PPARg DBDmut IVT, anti-PPARg (DBD mutation: PPARg1 K132A/R137A, NR concentration 270 nM)
How it was run: as §1

[15] = system: PPARg homodimer (NR concentration 180 nM)
How it was run: as §1

[16] = system: PXR:RXRa (NR concentration 270 nM, RXRa partner concentration 90 nM)
How it was run: as §1

[17] = system: PXR homodimer (NR concentration 270 nM)
How it was run: as §1

[18] = system: RARa:RXR (NR concentration 270 nM, RXRa partner concentration 90 nM)
How it was run: as §1

[19] = system: RARa homodimer (NR concentration 270 nM)
How it was run: as §1

[20] = system: RARb:RXRa (NR concentration 270 nM, RXRa partner concentration 90 nM)
How it was run: as §1

Row | Sequence | PBM binding z-score [1] | PBM binding z-score [2] | PBM binding z-score [3] | PBM binding z-score [4] | PBM binding z-score [5] | PBM binding z-score [6] | PBM binding z-score [7] | PBM binding z-score [8] | PBM binding z-score [9] | PBM binding z-score [10] | PBM binding z-score [11] | PBM binding z-score [12] | PBM binding z-score [13] | PBM binding z-score [14] | PBM binding z-score [15] | PBM binding z-score [16] | PBM binding z-score [17] | PBM binding z-score [18] | PBM binding z-score [19] | PBM binding z-score [20]
1 | TCATATAGCTAAACAGGTGAAAGTCCGTAAGTTA | -0.237 | -0.00497 | -0.0906 | 0.338 | -0.588 | 1.08 | 0.667 | 1.92 | 2.64 | 2.23 | 1.46 | 0.758 | -0.631 | 0.119 | 0.0802 | 0.228 | -0.231 | 0.404 | 0.0178 | 0.215
2 | ATAGGTAGGTTAGCTGGGGTCATTCAGACTAGGC | 4.92 | 5.76 | 2.97 | 4.81 | 1.29 | 4.82 | 2.59 | 3.65 | 1.45 | 2.69 | 2.88 | 2.9 | 1.18 | 0.716 | 3.23 | 6.38 | 4.41 | 5.88 | 1.73 | 3.2
3 | ATCTATAGGTAAGACTCAGTTCAGTGAAGAACGC | 0.179 | 0.424 | 0.389 | 0.171 | 0.635 | 0.073 | 0.534 | 0.23 | 0.292 | 0.169 | 1 | 0.562 | 0.789 | 1.3 | 0.365 | 1.49 | 1.21 | 0.627 | 0.874 | 0.432
4 | TGGCCTAGGTCATTGGGCCAGTATAGTACGCATC | 4.33 | 2.98 | -0.242 | 1.44 | -0.839 | 3.79 | 3.3 | 3.34 | 0.438 | 2.2 | 1.95 | 3.78 | -0.594 | -1.26 | 1.98 | 1.4 | -0.797 | 1.97 | -0.131 | 3.72
5 | CCTGCTAGGTCGTGGTCAGCTAATCTACAGTATG | 0.204 | 0.138 | -0.589 | 0.0814 | -0.563 | 0.699 | -0.0367 | 0.111 | -0.191 | 0.0176 | 1.33 | 0.742 | -0.546 | -0.828 | 0.0786 | 0.00895 | -0.22 | 0.444 | -0.694 | 1.71
6 | ATCTCTAGGTAAAAATAGTTCAGTGAATGCAAAT | 0.334 | 4.28 | 0.864 | 0.965 | 0.656 | 0.534 | 0.601 | 0.436 | 0.563 | 0.283 | 1.13 | 1.46 | 0.671 | 1.22 | 0.455 | 0.922 | 1.12 | 0.59 | 1.51 | 0.993
7 | TCTTGTAGATCAACAGGAGGTAAAGAAAGATCGA | -0.194 | -0.0725 | -0.569 | -0.104 | -0.41 | 0.461 | 0.106 | 1.19 | 2.4 | 1.96 | 1.4 | 0.479 | 0.613 | 0.824 | -0.233 | 0.0383 | -0.784 | -0.044 | -0.132 | -0.124
8 | GCTTACGGGTCTAAGGTTATAGCATGAATAGAAT | 0.749 | 0.664 | -0.0717 | 1.2 | -0.249 | 2.66 | 3.28 | 4.67 | 3.06 | 4.64 | 0.0529 | 0.754 | 0.306 | 0.266 | 0.501 | 0.939 | 0.427 | 1.66 | 0.142 | 1.02
9 | ATATGTAGGTTACATCCGGGTCGTTCAGGCTATG | 1.06 | 2.86 | 0.557 | 1.67 | 0.653 | 3.5 | 5.18 | 4.47 | 1.66 | 3.49 | 7.59 | 7.22 | 2.21 | 1.61 | 1.23 | 1.64 | 0.721 | 1.35 | 0.787 | 1.49
10 | ATCTCTAGGTAACCAAGTTCAGTCAATGCCGAAC | 0.839 | 1.13 | 1.15 | 1.16 | 0.769 | 1.56 | 0.836 | 0.815 | 0.185 | 0.74 | 4.07 | 3.07 | 0.988 | 0.947 | 1.23 | 2.3 | 2.93 | 1.03 | 1.01 | 1.34
11 | ATCGAGAGGTCGAGGTGAGTATAGAGAAAGGGAA | 2.84 | 2.37 | -0.153 | 1.78 | -0.102 | 3.68 | 2.19 | 2.16 | 0.414 | 1.15 | -0.102 | 1.75 | 0.955 | 0.168 | 0.817 | 1.9 | -0.0163 | 2.63 | -0.363 | 3.14
12 | TAGCCTAGGTCATGCGGGCCTGTATAGTGTCGGC | 3.73 | 3.24 | 0.135 | 1.6 | -0.428 | 3.27 | 1.91 | 2.39 | 0.161 | 1.45 | 1.65 | 2.76 | -0.075 | -0.309 | 0.586 | 1.27 | -0.864 | 2.14 | -0.78 | 3.55
13 | CCGACTGGGACATAAGGTTACCATAAGCCAGCCC | 0.338 | 2.04 | 0.14 | 0.621 | -0.915 | 1.21 | 1.61 | 2.59 | 0.545 | 1.96 | 1.57 | 0.909 | -1.05 | -1.68 | 0.314 | 0.0588 | -0.0723 | 0.922 | -0.0116 | 1.05
14 | ACTCGGAGGACAAAGGACAGAGCTACGCCAGTGA | -0.12 | -0.373 | -0.502 | -0.866 | -0.449 | -0.215 | 1.23 | 1.16 | 0.109 | 0.942 | -0.0501 | -0.429 | -0.346 | -1.22 | -0.327 | -0.688 | -0.112 | -0.495 | -0.7 | 1.62
